Measured values published in PubChem BioAssay (NCATS).
Values joined by “and” are separate entries in the source; they are usually repeats but may differ in a detail not shown here. Equal values may be shown once. Results filed as inconclusive are left out. Active and inactive are the calls of the source. Unless noted, calls come from the whole dose curve; as a rule, active = well fitted curve in the direction sought with a large enough effect; inconclusive = small, poorly fitted or top-dose-only effect, or another doubt; inactive = no such curve, though single readings can be large; an effect the other way counts as inactive or inconclusive.

Columns and labels:
[1] = biological target: Parathyroid hormone/parathyroid hormone-related peptide receptor (Homo sapiens) (UniProt Q03431); assay: qHTS for PTHR1 Agonists: Optimization Screen against the NCGC LOPAC library (AID 1347079);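 note: GloSensor cAMP luminescence in HEK-293 GP2 cells expressing human PTHR1 with IBMX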
Chain of Parathyroid hormone/parathyroid hormone-related peptide receptor (Homo sapiens) (Q03431 whole entry, looked up): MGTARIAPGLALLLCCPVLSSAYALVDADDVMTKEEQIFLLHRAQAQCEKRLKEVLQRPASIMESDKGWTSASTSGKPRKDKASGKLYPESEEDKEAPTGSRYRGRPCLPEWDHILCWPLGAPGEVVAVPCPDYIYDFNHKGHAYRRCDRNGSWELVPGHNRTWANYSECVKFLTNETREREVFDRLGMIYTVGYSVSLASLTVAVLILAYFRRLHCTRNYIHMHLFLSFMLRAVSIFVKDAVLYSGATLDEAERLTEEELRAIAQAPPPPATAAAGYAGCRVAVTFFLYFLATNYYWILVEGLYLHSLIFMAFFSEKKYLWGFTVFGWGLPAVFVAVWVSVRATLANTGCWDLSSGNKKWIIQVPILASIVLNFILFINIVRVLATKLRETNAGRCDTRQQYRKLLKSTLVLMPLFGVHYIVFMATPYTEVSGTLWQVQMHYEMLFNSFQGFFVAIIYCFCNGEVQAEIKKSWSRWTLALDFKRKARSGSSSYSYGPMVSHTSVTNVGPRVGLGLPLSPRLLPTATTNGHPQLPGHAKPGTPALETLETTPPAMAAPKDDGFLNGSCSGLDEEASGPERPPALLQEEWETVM
Procedure, shortened: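 Agonist readout: GloSensor cAMP luminescence, read after 15 min at room temperature. HEK-293-derived GP2 line carries PTHR1; compounds tested as a titration for 1 hr at 37C in presence of IBMX. M-PTH (1-15) served as control.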

[2] = qHTS for Inhibitors of the Functional Ribonucleoprotein Complex (vRNP) of Lassa (LASV) Arenavirus: LASV Primary Screen - GLuc reporter signal (AID 1347082; calls by dose curve; tested in HEK293 reporter line; note: nearly all actives have a fitted effect of over 60% in size; note: potency is the fitted concentration of half-maximal effect)
[3] = qHTS for Inhibitors of the Functional Ribonucleoprotein Complex (vRNP) of Lassa (LASV) Arenavirus: Viability assay - alamar blue signal for LASV Primary Screen (AID 1347083; calls by dose curve; tested in HEK293 reporter line; note: nearly all actives have a fitted effect of over 80% in size; note: potency is the fitted concentration of half-maximal effect)
[4] = qHTS for Inhibitors of the Functional Ribonucleoprotein Complex (vRNP) of Lymphocytic Choriomeningitis Arenaviruses (LCMV): Viability assay - alamar blue signal for LCMV Primary Screen (AID 1347085; calls by dose curve; tested in HEK293 reporter line; note: nearly all actives have a fitted effect of over 80% in size; note: potency is the fitted concentration of half-maximal effect)
[5] = qHTS of pediatric cancer cell lines to identify multiple opportunities for drug repurposing: Primary screen for TC32 cells (AID 1347089); note: nearly all actives have a fitted effect of over 60% in size; note: potency is the fitted concentration of half-maximal effect
Procedure, shortened: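 Measured quantity: luminescence from CellTiter-Glo, reflecting metabolically active TC32 cells following 48 h of compound. Curves came straight from multi-point titrations, with 8 or 11 points in primary and 11 in confirmatory screening.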

[6] = qHTS of pediatric cancer cell lines to identify multiple opportunities for drug repurposing: Primary screen for DAOY cells (AID 1347090); note: nearly all actives have a fitted effect of over 55% in size; note: potency is the fitted concentration of half-maximal effect
Procedure, shortened: (§1)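 Cell viability, CellTiter-Glo luminescence; 500-1,000 cells/well, 8- or 11-point titration, 48 h compound exposure at 37 degrees C, 5% CO2. Controls: DMSO neutral, bortezomib 2.3 µM final as positive.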

[7] = qHTS of pediatric cancer cell lines to identify multiple opportunities for drug repurposing: Primary screen for SJ-GBM2 cells (AID 1347091); note: potency is the fitted concentration of half-maximal effect
Procedure, shortened: as §1

[8] = qHTS of pediatric cancer cell lines to identify multiple opportunities for drug repurposing: Primary screen for A673 cells (AID 1347092); note: potency is the fitted concentration of half-maximal effect; nearly all actives have a fitted effect of over 45% in size
Procedure, shortened: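 Cells are plated, rested 5 h, dosed by pintool, incubated 48 h, then lysed with CellTiter-Glo and read by luminescence. DMSO is the neutral control; bortezomib at 2.3 uM final is the positive control.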

[9] = qHTS of pediatric cancer cell lines to identify multiple opportunities for drug repurposing: Primary screen for SK-N-MC cells (AID 1347093); note: potency is the fitted concentration of half-maximal effect
Procedure, shortened: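 Metabolically active cells were quantified by ATP-dependent luminescence (CellTiter-Glo, 15 min at room temperature) following 48 h treatment. Cells had been plated at 500-1,000 per well and settled for 5 h beforehand.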

[10] = biological target: Nucleoprotein (Lymphocytic choriomeningitis virus (strain Armstrong)) (UniProt P09992); assay: qHTS for Inhibitors of the Functional Ribonucleoprotein Complex (vRNP) of Lymphocytic Choriomeningitis Arenaviruses (LCMV): LCMV Primary Screen - GLuc reporter signal (AID 1347086; calls by dose curve; note: series mostly up to about 57 µM; nearly all actives have a fitted effect of over 70% in size)
Chain of Nucleoprotein (Lymphocytic choriomeningitis virus (strain Armstrong)) (P09992 whole entry, looked up): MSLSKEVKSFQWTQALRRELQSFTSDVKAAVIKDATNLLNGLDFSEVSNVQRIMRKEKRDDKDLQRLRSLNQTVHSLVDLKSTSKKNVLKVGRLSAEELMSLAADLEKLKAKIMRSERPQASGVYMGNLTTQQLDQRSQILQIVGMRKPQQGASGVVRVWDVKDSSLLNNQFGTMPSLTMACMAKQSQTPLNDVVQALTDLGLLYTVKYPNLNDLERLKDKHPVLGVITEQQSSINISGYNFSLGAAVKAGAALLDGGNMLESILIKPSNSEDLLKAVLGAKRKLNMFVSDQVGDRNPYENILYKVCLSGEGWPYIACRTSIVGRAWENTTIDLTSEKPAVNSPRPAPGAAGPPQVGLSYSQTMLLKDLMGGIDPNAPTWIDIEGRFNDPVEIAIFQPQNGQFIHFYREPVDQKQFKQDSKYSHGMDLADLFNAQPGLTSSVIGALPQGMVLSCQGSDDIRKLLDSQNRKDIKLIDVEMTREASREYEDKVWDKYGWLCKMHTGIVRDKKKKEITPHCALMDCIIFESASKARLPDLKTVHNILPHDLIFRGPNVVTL

Measured: Potency

C=C(C)[C@H]1Cc2c(ccc3c2O[C@@H]2COc4cc(OC)c(OC)cc4[C@@H]2C3=O)O1
inactive: [1]
active: [2] 1090 nM | [3] 2.17 µM and 708 nM | [4] 3.85 µM | [5] 1.67 µM and 4.66 µM | [6] 168 nM and 296 nM | [7] 422 nM | [8] 106 nM and 743 nM | [9] 299 nM and 590 nM

CN1C[C@H](CNC(=O)OCc2ccccc2)C[C@@H]2c3cccc4c3c(cn4C)C[C@H]21
not listed: [7] | [8] | [9]
inactive: all other assays above

C[C@@H]1O[C@@H](O[C@H]2C[C@@H](O)[C@]3(CO)[C@H]4[C@H](O)C[C@]5(C)[C@@H](C6=CC(=O)OC6)CC[C@]5(O)[C@@H]4CC[C@]3(O)C2)[C@H](O)[C@H](O)[C@H]1O
inactive: [1]
active: [3] 109 nM and 44.7 nM | [4] 122 nM and 89.1 nM | [5] 131 nM and 93.8 nM | [6] 29.6 nM and 53.1 nM | [7] 18.7 nM and 75 nM | [8] 46.9 nM and 66.8 nM | [9] 16.6 nM and 23.7 nM

O=c1[nH]c2ccccc2n1C1CCN(CCCC(c2ccc(F)cc2)c2ccc(F)cc2)CC1
inactive: [1] | [3] | [4] | [5]
active: [9] 16.8 µM
